In the supplement of paper PMC6555819:

The sequences below were run on VDR:RXRa (NR concentration 270 nM, RXRa partner concentration 90 nM) (assay: PBM binding z-score (relative to random genomic background probes); higher = stronger binding; sequences stand for … in GC…GCGATTGACAGCGTAGAATGAAGG).
Method: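 Protein-binding microarray (Agilent 4x180K custom design, double-stranded 60-nt probes: 5' GC cap, 34-nt variable region, 24-nt constant primer region; full probe sequence given). Purified or IVT nuclear receptor:RXRα heterodimers (3:1 NR:RXRα, mostly 270:90 nM) or homodimers were incubated for 1 h in PBS with 2% milk and no ligand, then detected with Alexa488 antibodies. Fluorescence from o1-orientation probes (~5 replicates averaged) was converted to z-scores against 500 random hg19 background probes. Variable regions are seed direct-repeat (DR0–DR5) sites, all their single-nucleotide variants and half-site ablations.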

Row | Sequence | PBM binding z-score
1 | TCTTGTAGATCAACAGGAGGTTAAGCAAGATCGA | 0.529
2 | TCTACTAGTTGAAGGGCAACCGACGAGTCCGTTT | 0.635
3 | CGTCAAAGTTCAACTAACGTAACGTAAAGCACGC | 4.1
4 | CAAACTAGGTCAGAGAGGTCAAAGTCCGTGCGTA | 7.57
5 | GCTACAGGGTCAAGGCCAGAGTACGCGTATTGAT | 4.28
6 | ATCTCTAGGTAACCAAGTTCATTGAATGCCGAAC | 5.68
7 | TCGAGGAGGTTACCAATGGGGCATTCAGCTTTCT | 1.13
8 | AGGATGAGGTTACCAAAGATCAGGGAAACGCTTG | 1.45
9 | CGAACTAGGTCATCCAGGACGGTGAATACATTGA | 3.72
10 | TCATATAGGTAATACGGGTGAAAGTCGGCATCTA | 1.25
11 | GCTGCTATGTCAGGTTGGTCAGCTAACGGGTACG | -0.421
12 | AGAATGAGGTTACCAAAGATCGGGGAAACGCTTG | 1.3
13 | ACTCGGAGGACAAAGGTCAGAGCTACGCCAGTGA | 3.36
14 | TGAACGAGGTTAAAGATCAGGGAACGTGGCGTCG | 1.8
15 | ATCTCTAGATAAAGATAGTTCAGTGAATGCAAAT | 0.517
16 | TCGGGTAGGTTAGTCGGGGCATTCAGCCAACATA | 2.88
17 | TCATATAGGTAAACATGTGAAAGTCCGTAAGTTA | 1.1
18 | CGTCCAAGGTCATAGCAGGTCAGTGAAGACAGAT | 5.93
19 | CGTCCAAGGTCAGAGATGTCAGTGAATGCCGAGT | 3.64
20 | CTCGAAAGGTCGGATGAGGTGAGTATACGGATAA | 2.74

Row | Sequence | PBM binding z-score
21 | CGAACTAGGTCATCGACAGGACAGTGAATAGTAA | 2.57
22 | GCGTATAGGTAATACAAGGTGAAAGTCCGATTGT | 0.306
23 | TCTGCTAGGTCAGTTGGTCAGCGAACGAGCTGCC | 0.114
24 | TAACCTAGGTCATTGGGCCAGTATAGTACGCATC | 2.89
25 | ATCTCTAGGTAAAGATAGTTCGGTGAATGCAAAT | 0.244
26 | TCATATAGGTAAATGCTAGGTGACAGTCCGATCT | 0.746
27 | GCTCGGAGCACAAGGTCAGAGCTTTGTCCGTAGA | 1.2
28 | GCTGCTAGGTCAACTGATGGTCAGCCAAAGCTCG | 1.58
29 | ATATGTAGGTTAAGGGTCATTAAGGTTGGTTCGC | 6.19
30 | ATCTCTACGTAACCAAGTTCAGTGAATGCCGAAC | 1.17
31 | CAAACTAGGCCACAGAGGTCAAAGTCCGTGCGTA | 6.29
32 | TCTTGTAGATCAGCAGGTTTAGAAAGCTGGCCAA | 0.532
33 | CTCGAAAGGTCGTGCCCAGGTGAGTATACCAAAC | 3.33
34 | ACAGACAGGTGATGAACGTAACTCAGGCTATCAT | -0.0512
35 | TCTATCAGTTGAAGGGCAACCGACGAGTCCGTTT | 1.07
36 | ATTAGCAGGCCAAGGGTCACTCAAGATTAGTCCG | 2.92
37 | CCTAGCAGGCCACTCTGGGTCACTCAAGGCTTGA | 0.79
38 | CCTGCTAGGTCACTGGTCAGCTAAAGCAGCTCGC | 1.39
39 | CCGACTGGAGCAAGGTTACCATAACGCACAGCCA | 0.139
40 | TTACCAAGGTGAAGGACGTTGATCCCTCTGTAGA | 0.111
